LMP1 NFkB inh: Epstein-Barr LMP1 NF-kappaB reporter inhibition. AID 504558. actives 0.69% (n = 350,000). inhibition, % at 12.5 µM. LMP1-induced NF-kappaB luciferase reporter cells, luminescence; in the data active = inhibition above about 41%; inconclusive = no clear call, values can overlap the other calls
TRPM1 prom inh: reduces MITF-dependent TRPM1 promoter luciferase signal; inhibition, % at 12.5 µM; SK-MEL-5 TRPM1 promoter luciferase, 24 h; actives 0.83% (n = 330,000); AID 488899;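 active = mean inhibition across replicates of 60% or more, whatever share of single replicates reaches that level; inconclusive = some that reach 60%, reason not given; inactive = mean inhibition across replicates below 60%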
LGR2 inh: Drosophila LGR2 receptor signaling inhibition; HEK293 LGR2, CRE-luciferase, bursicon-stimulated, 4 h; inhibition, % at 9.99 µM; actives 0.35% (n = 380,000); AID 720647;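 active = drop in luminescence signal, shown as inhibition above about 50% in the replicate tests, limit read from the data, passing the limit was not always enough; inconclusive = probably only some replicates passing the limit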;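 also: agonist challenge used bursicon conditioned medium at about half maximal strength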
PAX8 reporter: PAX8 transcriptional activity inhibition | RMG-I TPO-luciferase reporter, SteadyGlo, 24 h | inhibition, % at 12.6 µM | actives 1.2% (n = 360,000) | AID 652154;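 active = mean replicate inhibition at least 60% with every replicate also reaching 60%; inconclusive = only one of the two criteria is met; inactive = mean below 60% and not all replicates reaching 60%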;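 also: luciferase light reporting Pax8 driven TPO promoter activity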
EWS-Fli block: EWS/Fli transcriptional activity inhibition | A673 NR0B1-luciferase reporter, viability-normalised | inhibition, % at 12.6 µM | actives 0.67% (n = 350,000) | AID 651661;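 active = mean inhibition of at least 50% after viability correction, with every replicate also passing that limit; inconclusive = mean reaches 50% but only one of two replicates passes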;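 also: firefly luciferase signal divided by Alamar Blue viability fluorescence both relative to DMSO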
Shn3 inh set2: reduces Shn3 3'UTR luciferase signal in osteoblasts; Clone20 osteoblast Shn3 3'UTR firefly luciferase, 24 h; inhibition, % at 12.5 µM; actives 0.52% (n = 360,000); AID 588674;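 active = mean inhibition of at least 75% with every replicate also reaching 75%; inconclusive = mean inhibition at least 75% but some replicate below; inactive = mean inhibition below 75%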
Hits are given with their value; 0 = inactive; ? = inconclusive; - = no result given; ! = not confirmed by another sample. Only some compounds are listed: those with a hit (about 2.2% of all), similar ones and a draw of the others.

SMILES | LMP1 NFkB inh | TRPM1 prom inh | LGR2 inh | PAX8 reporter | EWS-Fli block | Shn3 inh set2
O=C(NCCCn1ccnc1)C(=O)NCC1OCCCN1S(=O)(=O)c1ccccc1 (configuration not stated) | 0 | 0 | 0 | 0 | - | 90.0
CCn1c2ccccc2c2cc(/C=N/NC(=O)c3ccc(O)cc3)ccc21 | 84 | 0 | 0 | 0 | 0 | 0
Cc1ccc(-c2ccc3c(c2)O[C@@H](CN(C)S(C)(=O)=O)[C@H](C)CN([C@H](C)CO)S3(=O)=O)cc1 | - | - | 0 | - | 0 | -
O=C(NCCc1ccc(Cl)cc1)C1CCC(CNc2nc(=S)[nH]c3ccccc23)CC1 (configuration not stated) | 0 | 76 | 0 | 0 | 0 | 0
COc1ccc(CCC(=O)NCCc2nc3ccccc3[nH]2)cc1 | 0 | 0 | 0 | 0 | 0 | 0
O=C(C[C@H]1CC[C@@H](NC(=O)Nc2cc(F)ccc2F)[C@H](CO)O1)NCc1ccc2c(c1)OCO2 | - | - | 0 | 0 | 0 | -
CC1=NN(C(C#N)c2c(C)nn(Cc3ccccc3)c2C)C(C)(C)C1 (configuration not stated) | 57.4 | 0 | 0 | 0 | - | 0
Cc1ccc(N2CCCCn3c2nc2c3c(=O)n(CC(=O)O)c(=O)n2C)cc1 | 56 | 0 | 0 | - | - | 0
O=C(N/N=C/c1c[nH]c2ccccc12)c1[nH]c2ccc(Br)cc2c1-c1ccccc1 | 0 | ? | 0 | 94 | 0 | 0
C[C@@H]1CN([C@@H](C)CO)C(=O)c2cc(NC(=O)C3CC3)ccc2O[C@@H]1CN(C)Cc1ccc(Cl)c(Cl)c1 | 0 | 0 | 0 | 0 | 57! | 0
CO[C@H]1CN(C)C(=O)c2ccc(NS(=O)(=O)c3ccc(Cl)cc3)cc2OC[C@H](C)N(C)C[C@@H]1C | - | - | 0 | 0 | - | -
C[C@@H]1CN([C@@H](C)CO)C(=O)c2cccc(NC(=O)c3cnccn3)c2O[C@@H]1CN(C)CC1CCCCC1 | - | - | 0 | 0 | 0 | -
N#Cc1ccsc1NC(=O)CCS(=O)(=O)c1ccccc1 | 0 | 0 | 0 | 64 | 0 | 0
COc1cccc(-c2ccc([C@H]3[C@H](CO)N4C(=O)CN(C(=O)CN5CCOCC5)C[C@@H]34)cc2)c1 | - | - | 0 | 0 | 0 | -
C[C@@H]1CCCCO[C@@H](CN(C)Cc2ccc(C(F)(F)F)cc2)[C@H](C)CN([C@@H](C)CO)C(=O)c2cc(NC(=O)NC3CCCCC3)ccc2O1 | - | - | 0 | 78 | 0 | -
C[C@@H]1CN([C@H](C)CO)C(=O)c2cc(-c3cccc(C#N)c3)cnc2O[C@@H]1CN(C)C(=O)c1ccccn1 | - | - | 0 | - | 0 | -
C[C@H](CO)N1C[C@H](C)[C@H](CN(C)S(C)(=O)=O)Oc2ccc(NS(=O)(=O)c3cn(C)cn3)cc2C1=O | - | - | 0 | - | 0 | -
CCOC(=O)C1C(=O)C=C(c2ccc(NS(C)(=O)=O)cc2)CC1c1ccco1 (configuration not stated) | 0 | 0 | - | - | - | 0
CC(C)c1cccc(-c2ccc3c(c2)S(=O)(=O)c2cccc(C(=O)NCc4ccccc4)c2C3=O)c1 | 0 | 0 | 0 | 0 | 0 | 0
O=C1c2ccccc2C(=O)c2c1cccc2N(CCO)CCO | 0 | 0 | 0 | 0 | 0 | 0
CCOC(=O)C1C(=O)C=C(c2ccc(C)cc2)CC1c1ccco1 (configuration not stated) | 47.7 | 0 | - | 0 | - | 0
Cc1noc(C)c1NC(=O)N(C)C[C@H]1Oc2c(NC(=O)Nc3ccc4c(c3)OCO4)cccc2C(=O)N([C@H](C)CO)C[C@H]1C | - | - | 0 | - | 0 | -
C[C@@H]1CCCCO[C@H](CN(C)S(=O)(=O)c2cn(C)cn2)[C@@H](C)CN([C@H](C)CO)C(=O)c2cc(NC(=O)Nc3ccccc3)ccc2O1 | - | - | 0 | 0 | 0 | -
COc1cccc(C(=O)Nc2ccc3c(c2)OC[C@@H](C)NC[C@H](C)[C@@H](OC)CN(C)C3=O)c1 | - | - | 0 | - | 0 | -
C[C@@H](O)C#Cc1ccc2c(c1)O[C@@H](CN(C)C(=O)C1CC1)[C@@H](C)CN([C@@H](C)CO)S2(=O)=O | - | - | 0 | - | 0 | -
SMILES | LMP1 NFkB inh | TRPM1 prom inh | LGR2 inh | PAX8 reporter | EWS-Fli block | Shn3 inh set2
C[C@@H]1CCCCO[C@H](CN(C)Cc2ccc(C(F)(F)F)cc2)[C@H](C)CN([C@H](C)CO)C(=O)c2cc(NS(=O)(=O)c3ccccc3)ccc2O1 | - | - | 0 | 88.8 | 0 | -
C[C@H](CO)N1C[C@H](C)[C@@H](CN(C)C(=O)NC2CCCCC2)Oc2ccc(NC(=O)Nc3ccc(C(F)(F)F)cc3)cc2CC1=O | - | - | 0 | 0 | 0 | -
CCCCCN=Cc1c(C)[nH]n(-c2nc3ccccc3s2)c1=O | 51 | 0 | 60 | 0 | - | 0
COc1ccc2c3c(n(C)c2c1)[C@H](CO)N(C(=O)c1cnccn1)CC31CN(C(=O)c2cnccn2)C1 | - | - | 0 | - | 0 | -
CCOC(=O)c1ccsc1NC(=O)CCS(=O)(=O)c1ccccc1 | 0 | 0 | 0 | 64 | 0 | 0
O=C1N=C(N2CCN(c3ccccc3)CC2)S/C1=C\c1cn[nH]c1-c1ccccc1 | 0 | 0 | 60 | 0 | 0 | 0
O=C(C[C@@H]1CC[C@H](NC(=O)CCN2CCCCC2)[C@@H](CO)O1)Nc1nccs1 | - | - | 0 | 0 | 0 | -
C[C@@H]1CCCCO[C@@H](CN(C)Cc2ccc(C(F)(F)F)cc2)[C@H](C)CN([C@@H](C)CO)C(=O)c2cc(NS(=O)(=O)c3ccccc3)ccc2O1 | - | - | 0 | 110.7 | 66.0 | -
NC(=O)c1ccsc1NC(=O)CCS(=O)(=O)c1ccccc1 | 0 | 0 | 0 | 0 | 0 | 0
O=C1c2ccccc2C(=O)N1CSc1nnc(Nc2ccccc2F)s1 | 0 | 0 | 0 | 78 | 0 | 0
C[C@@H]1CN([C@@H](C)CO)C(=O)Cc2cc(NC(=O)c3ccncc3)ccc2O[C@@H]1CN(C)Cc1ccc(-c2ccccc2)cc1 | - | - | 0 | 102.0 | 0 | -
C[C@H](NC(=O)C[C@H]1C[C@@H]2c3cc(NC(=O)C4CCC4)ccc3O[C@@H]2[C@@H](CO)O1)c1ccccc1 | - | - | 0 | 0 | 0 | -
C[C@H]1CN([C@@H](C)CO)S(=O)(=O)c2ccc(C#Cc3ccc(F)cc3)cc2O[C@H]1CN(C)C(=O)NC1CCCCC1 | - | - | 0 | 78 | 0 | -
C[C@@H]1CN([C@@H](C)CO)C(=O)Cc2cc(NC(=O)Nc3ccc(C(F)(F)F)cc3)ccc2O[C@H]1CN(C)CC1CCCCC1 | - | - | 0 | 0 | 59.1 | -
O=C(Cc1cccnc1)N1CC(=O)N2[C@H](C1)[C@H](c1ccc(C3=CCCC3)cc1)[C@@H]2CO | - | - | 0 | 0 | 0 | -
CCCN(C[C@H]1N[C@H](CO)[C@@H]1c1ccc(-c2cccnc2)cc1)C(C)=O | - | - | 0 | 0 | 0 | -
CC1CCN(CCc2nc3cc(NS(=O)(=O)c4ccccc4)ccc3n2C)CC1 | 0 | 0 | - | 93.1 | - | 0
Cc1cc(C)cc(OCC(=O)N(C)CC(=O)Nc2ccc(N3CCOCC3)cc2)c1 | 0 | 0 | 0 | 75 | 0 | 0
C[C@@H]1CN([C@H](C)CO)C(=O)c2cc(C#CC(C)(C)O)cnc2O[C@@H]1CN(C)C(=O)CN(C)C | - | - | 0 | - | 0 | -
O=C1CC(c2ccc3c(c2)OCO3)Sc2nc3ccccc3n21 (configuration not stated) | 0 | 0 | 54 | - | - | 0
O=C(N/N=C/c1c(O)ccc2ccccc12)C(=O)N1CCCC1 | 0 | - | 0 | 0 | 0 | 81.8
Cc1cc(C)n(CCC(=O)N/N=C/c2c(O)ccc3ccccc23)n1 | 55.7 | ? | 0 | 0 | 0 | 97.3
Cc1noc(C)c1S(=O)(=O)Nc1ccc2c(c1)C(=O)N([C@@H](C)CO)C[C@H](C)[C@@H](CN(C)C(=O)Nc1ccc(C(F)(F)F)cc1)OCCCC[C@H](C)O2 | - | - | 0 | 107 | 0 | -
CC(=O)c1ccccc1-c1csc2ncnc(Sc3nnnn3C)c12 | 0 | 0 | 0 | 86 | 0 | 0
C[C@@H]1CN([C@@H](C)CO)C(=O)c2cccc(NC(=O)CCCCCC(=O)Nc3ccccc3N)c2O[C@H]1CN(C)Cc1ccc2c(c1)OCO2 | - | - | 0 | 0 | 0 | -
Cc1onc(-c2ccccc2Cl)c1C(=O)N1CCC(Cc2ccccc2)CC1 | 0 | 0 | 0 | 0 | 0 | 88.9
COc1ccc(C2C(C(=O)Nc3cc(OC)c(OC)c(OC)c3)c3ccccc3C(=O)N2C)cc1 (configuration not stated) | 0 | 0 | 0 | 0 | 60 | 0
